Reference: PubChem BioAssay AID1985 (Southern Research Specialized Biocontainment Screening …, 2009)
Hit rate of the full screen: of about 2,300 compounds, about 1,000 (43%) were called active. The set was probably picked from earlier hits. Some of the results follow. Entries with a potency or affinity are not part of this list. A number with no mark means an inactive call. How the calls were made is not given here.

Assay: PhoP regulon inhibitor project modified counter assay, GFP fluorescence readout, dose response (AID 1985)
Settings: S. Typhi, 4 h; series mostly up to 150 µM; inhibition: at the top concentration
In the case of Cn1c(=O)c(=O)n(C)c2cc(S(=O)(=O)N3CCc4ccccc43)ccc21, the “inhibition” value is reported as -1.84%.
For COc1ccc(-c2nc3cc(NC(=O)Cc4ccc(OC)c(OC)c4)ccc3o2)cc1, the “inhibition” value was -33.6%.
In the case of COC(=O)c1cc2oc(C)cc2n1CC(=O)Nc1ccc(C)c(C)c1, the “inhibition” value is reported as 3.22%.
For CC(C)OC(=O)Cn1c(=O)sc2ccccc21, the “inhibition” value was -7.83%.
For CC(=O)Nc1ccccc1-c1nc2ccc(C(=O)N3CCN(c4cc(C)ccc4C)CC3)cc2[nH]c1=O, the “inhibition” value was -0.17%.
For COc1ccc(Cl)cc1C(=O)C1CCCN(CCO)C1 (stereo unspecified), the “inhibition” value was -12.2%.
In the case of COc1c(Br)cc2c(C)c(C(=O)N3CCOCC3)oc2c1Br, the “inhibition” value is reported as -17.8%.
With CCCCCCOc1ccc(CN2CCN(CC)CC2)cc1 the “inhibition” value was 28.1%.
With CCCN(CCC)c1nc(C)cc(C(C#N)c2nc3ccccc3o2)n1 (stereo unspecified) the “inhibition” value was -11.7%.
For CN(CC(=O)NCc1ccncc1)S(=O)(=O)c1ccccc1, the “inhibition” value was -30.7%.
With O=c1cc(-c2ccc(Cl)cc2)[nH][nH]1 the “inhibition” value was -26%.
For Cc1cc(N=Nc2ccccc2)c(NCC(O)C(O)C(O)CO)cc1C (stereo unspecified), the “inhibition” value was 10.9%.
In the case of O=C1c2ccccc2C(=O)N1CCCP(=O)(O)CCc1ccccc1, the “inhibition” value is reported as -26.5%.
With Cc1ccc(C)c(N/C(N)=N/c2nc(C)cc(C)n2)c1 the “inhibition” value was 9.72%.
With Cc1cc(C)c(-n2nnnc2SC(C)C)c(C)c1 the “inhibition” value was -0.97%.
For Cc1ccccc1N1C(N)=NC(N)=NC1(C)C, the “inhibition” value was -6.52%.
In the case of COc1cc(/C=N/N(C)S(=O)(=O)c2ccc(C)cc2)cc([N+](=O)[O-])c1O, the “inhibition” value is reported as 36.4%.
With COc1ccccc1CNC(=O)Cn1c(=O)oc2cc(S(=O)(=O)N3CCCC3)ccc21 the “inhibition” value was 12.1%.
In the case of CCCCN1/C(=C/c2cccc[n+]2C)Sc2cc(NC(C)=O)ccc21, the “inhibition” value is reported as 5.75%.
For CCCCc1cc(=O)oc2cc(C)c(CN3CCCC3)c(O)c12, the “inhibition” value was 20.6%.
For O=C(NC(O)C(=O)c1ccccc1)c1ccc(F)cc1 (stereo unspecified), the “inhibition” value was -23.6%.
With COc1ccccc1/C=C/C(=O)Nc1cccc(C(C)=O)c1 the “inhibition” value was 24.2%.
With O=C(/C=C/c1ccc(Cl)cc1Cl)NCc1ccncc1 the “inhibition” value was 16.7%.
With Cc1ccc(N2C(N)=C(C#N)C(c3cccnc3)C3=C2CC(C)(C)CC3=O)cc1 (stereo unspecified) the “inhibition” value was -21.1%.
In the case of CCOc1cc(CNC(C)(C)CO)cc(Br)c1OCc1ccc(Cl)cc1Cl, the “inhibition” value is reported as 32.3%.
With OCCCCNCc1ccc(OCc2ccccc2Cl)cc1 the “inhibition” value was 23.7%.
With COc1cc(CNC2CCCC2)cc(Cl)c1OCc1ccccc1Cl the “inhibition” value was -28.1%.
In the case of CCOC(=O)c1c(C)[nH]c(C(=O)CN2C(=O)NC(C)(c3ccc4ccccc4c3)C2=O)c1C (stereo unspecified), the “inhibition” value is reported as -6.21%.
For Cc1cc(=O)oc2ccc(OCC(=O)N3CCC(C)CC3)cc12, the “inhibition” value was 14.8%.
For O=C(O)COc1ccc(F)cc1Br, the “inhibition” value was 3.92%.
With O=C(COc1ccc(Cl)cc1)N1CCN(C2CCCC2)CC1 the “inhibition” value was -26.3%.
With CC1CC1C(=O)Nc1nc2ccc(S(C)(=O)=O)cc2s1 (stereo unspecified) the “inhibition” value was 6.02%.
With CCOC(=O)Cc1csc(NC(=O)c2ccc(S(=O)(=O)N3CCCC3)cc2)n1 the “inhibition” value was -6.85%.
With Cc1ccc(-c2nc(C(=O)NCCCN(C)C)cc3c2[nH]c2ccccc23)cc1 the “inhibition” value was 15.2%.
With O=C(Cn1cnc2cc([N+](=O)[O-])ccc2c1=O)Nc1ccccc1Cl the “inhibition” value was 4.55%.
In the case of O=C(Nc1nccs1)c1ccc(Cl)cc1[N+](=O)[O-], the “inhibition” value is reported as 2.12%.
With O=C(NCCCN1CCOCC1)C(C(=O)c1ccccc1)n1ccccc1=O (stereo unspecified) the “inhibition” value was 25.3%.
For CCCCNC(=S)Nc1ccc([N+](=O)[O-])cc1, the “inhibition” value was 37.9%.
With COc1cc(CNc2ccc(N3CCN(C(C)=O)CC3)cc2)ccc1OCc1ccccc1 the “inhibition” value was -2.24%.
With COc1cc(CNCCc2c[nH]c3ccccc23)ccc1OCc1ccccc1F the “inhibition” value was 8.11%.
For COc1ccc(CNCCc2c[nH]c3ccccc23)c(OC)c1C, the “inhibition” value was 0.46%.
With O=C(Cn1c(C(F)(F)F)nc2ccccc21)NCCCN1CCOCC1 the “inhibition” value was -22.6%.
With Cc1ccc(S(=O)(=O)N(Cc2n[nH]c(=S)n2-c2ccccc2)c2ccccc2)cc1 the “inhibition” value was -23%.
For COc1ccccc1OCc1nnc(SCC(=O)NCc2ccco2)n1Cc1ccco1, the “inhibition” value was -24.1%.
In the case of O=C(Nc1ccc(Br)cc1)N1CCCCC1, the “inhibition” value is reported as 22.6%.
With O=C(Cn1nc(Cl)nc1Cl)c1ccc([N+](=O)[O-])cc1 the “inhibition” value was 27.9%.
For CCn1c(CNC(=O)c2ccc(OC)cc2)nnc1SC, the “inhibition” value was 1.63%.
With COc1cc(C(=O)NC(=S)Nc2cccc3nc(C)ccc23)cc(OC)c1OC the “inhibition” value was -5.39%.
With CN(C)S(=O)(=O)c1cccc(NC(=O)c2cnccn2)c1 the “inhibition” value was 10.4%.
With COc1ccc(C(=O)NNS(=O)(=O)c2ccccc2)cc1OC the “inhibition” value was -24%.
In the case of CCOc1ccc2nnnn2n1, the “inhibition” value is reported as -9.4%.
With COc1ccc2c(c1)cc1n2CCN=C1N the “inhibition” value was -17.6%.
With CCC(C)(C)NC(=O)COc1ccc(C(=O)c2ccccc2)cc1 the “inhibition” value was -7.83%.
With CCOCCCNC(=O)C(c1ccc(OC)cc1)N(Cc1cccs1)C(=O)c1ccccn1 (stereo unspecified) the “inhibition” value was 9.15%.
With COCCCNC(=O)c1cc(OC)c(OC)c(OC)c1 the “inhibition” value was 10.2%.
With Cc1ccc(OCC(=O)N2CCN(S(C)(=O)=O)CC2)cc1 the “inhibition” value was -33.7%.
In the case of Cc1oc2nc(SCCCC(=O)NCCCO)nc(N)c2c1C, the “inhibition” value is reported as -14.7%.
For COc1cc(C(=O)Nc2ccc3c(c2)OCCO3)ccc1OC(C)C, the “inhibition” value was 28.5%.
For CCCC(C(=O)NCC1CCCO1)N(Cc1ccco1)C(=O)CNS(=O)(=O)c1ccc(F)cc1 (stereo unspecified), the “inhibition” value was 23%.
With O=C1c2ccccc2C(=O)N1CCC(c1ccccc1)c1ccco1 (stereo unspecified) the “inhibition” value was -29.2%.
In the case of O=c1oc2ccccc2c(O)c1C(c1ccccn1)c1c(O)c2ccccc2oc1=O, the “inhibition” value is reported as 13.5%.
With O=C(CC(=O)NCc1ccccc1)NCc1ccccc1 the “inhibition” value was -27.6%.
For S=C(Nc1ccccc1Cl)N(Cc1ccccc1)Cc1ccccn1, the “inhibition” value was -19.1%.
For Cc1cc(C)c2nc(/N=C(\N)NC(=O)c3ccccc3)nc(C)c2c1, the “inhibition” value was -14.7%.
In the case of O=C(NC(=O)c1ccccc1)OCC1CCCN2CCCCC12 (stereo unspecified), the “inhibition” value is reported as 0.4%.
In the case of CC(C)(C)c1ccc(C(=O)NNC(=O)Cc2ccccc2)cc1, the “inhibition” value is reported as -18.7%.
With O=C(c1cccs1)N1CCN(S(=O)(=O)c2ccccc2)CC1 the “inhibition” value was -1.71%.
With Cc1cc(C(=O)Nc2cccnc2)on1 the “inhibition” value was -8.91%.
For CCOC(=O)c1ccc(NC(=O)c2cc3c(s2)CCC3)cc1, the “inhibition” value was -14.7%.
With O=C(CCCc1ccccc1)Nc1cccnc1 the “inhibition” value was 21.9%.
With Cc1cc(C)c([C@@H]2C[C@H]3CN(C4CCCC4)C(=O)[C@]34CCCN24)c(-n2cccn2)c1 the “inhibition” value was 7.68%.
In the case of CC(C)(C)c1ccc(OCCCNC2CCCC2)cc1, the “inhibition” value is reported as 19.2%.
For O=C(CCCOc1ccc(Cl)cc1Cl)NNC(=O)C1CCC1, the “inhibition” value was 32.7%.
In the case of CCCOc1ccc(C(=O)NNC(=S)NC(=O)c2ccco2)cc1, the “inhibition” value is reported as 37.2%.
For CSCCC(NC(=O)c1ccc(Br)cc1)C(=O)O (stereo unspecified), the “inhibition” value was -19.7%.
For CCOc1ccc(NC(=O)c2ccc(N)cc2)cc1, the “inhibition” value was 22.8%.
